Screening results: PubChem, DiRusso Lab, Biochemistry Department, University of Nebraska
Chlamy TAG = increases triacylglycerol in Chlamydomonas reinhardtii; Chlamydomonas reinhardtii TAG, Nile Red fluorescence, 72 h; calls only at 10 µM (by protocol); hit rate 0.84% among 44,000; AID 1159537; call rule not given here;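 note: hits raise Nile Red signal meaning more stored TAG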
Starred values were filed as active, the others as inactive; i = inactive; + = active, no number. The entries come from a sample that favours hits as a whole.

SMILES	Chlamy TAG
CC(=O)N(C1=C(N(C)C)C(=O)c2ccccc2C1=O)c1ccc(F)c(F)c1	i
Cc1ccc(OCCCCN2CCCC2)c(C)c1	+
O=C(C1CCN(CC2CCCCC2)CC1)N1CCN(c2ccccc2)CC1	i
Cc1cc(Br)ccc1OCCCCN1CCCC1	+
CN1CCN(CCCOc2ccc(C(C)(C)c3ccccc3)cc2)CC1	i
Cc1c(NC(=O)c2ccccc2-c2ccccc2C(=O)O)c(=O)n(-c2ccccc2)n1C	i
Cc1ccc(Cn2cnc3sc4c(c3c2=O)CCC4)c(C)c1	i
O=C1c2cccnc2C(=O)N1CC1CCCO1 (stereo unspecified)	i
CC(C)NC(=O)c1ccccc1NS(=O)(=O)c1ccc(F)cc1	i
O=C(NCCCCc1ccccc1)c1ccc(Cl)cc1	i
COc1cccc(C(=O)Nc2ccc3oc(-c4ccncc4)nc3c2)c1	+
COc1ccc(Cl)cc1NC(=O)C(C)(C)Oc1ccc(Cl)cc1	i
CN1CC=C(CNc2cccc3c2CCCC3)CC1	+
O=C(CCCc1ccccc1)NC1C2CC3CC(C2)CC1C3 (stereo unspecified)	i
COCCNS(=O)(=O)c1ccc(Cl)cc1	i
Cc1cc(C)c(S(=O)(=O)N2CCN(C)CC2)cc1C	i
CCN(CC)CC(=O)Nc1ccc(Br)cc1	+
Cc1ccc(CN(C)C2CCN(C)CC2)s1	+
O=C(NC1CCCCC1)c1ccc([N+](=O)[O-])o1	i
C=CCc1ccccc1OCCCCN1CCOCC1	i
c1ccc(COc2ccc(OCCCCN3CCOCC3)cc2)cc1	i
CN1CCN(S(=O)(=O)c2ccc(C(=O)O)cc2)CC1	i
CCc1ccc(CN(C)C2CCN(C)CC2)cc1	+
Cc1cccc(OCCN2CCOCC2)c1C	i
COCCC(=O)NC12CC3CC(CC(C3)C1)C2	i
SMILES	Chlamy TAG
CC1CN(CC(O)COCc2ccc(Cl)cc2)CC(C)O1 (stereo unspecified)	i
Clc1ccc(OCCn2ccnc2)c(Br)c1	i
COc1cccc(N(C(C)=O)C2=C(NC3CCCCC3)C(=O)c3ccccc3C2=O)c1	i
Cc1cc(=O)n2ccc(N)c(O)c2n1	i
CCOc1ccc(-c2ncnn2-c2ccc([N+](=O)[O-])cc2)cc1	i
COc1cc(CNC(C)C)c([N+](=O)[O-])cc1OC	i
COc1ccc(C(=O)N2CCN(C3C4CC5CC(C4)CC3C5)CC2)cc1 (stereo unspecified)	i
Cc1cc(Cl)c(OCCCN2CCN(C)CC2)c(Br)c1	i
Cc1cccc(C(=O)O)c1NC(=O)c1ccc2c(c1)C(=O)N(CC(C)C)C2=O	i
C=CCc1ccccc1OCCCCn1ccnc1	i
O=C(COc1ccc(Cl)cc1Br)NCCN1CCOCC1	i
Cc1cc(Cl)c(OCCn2ccnc2)c(Br)c1	+
CC(Oc1ccccc1)C(=O)N1CCN(c2ccccn2)CC1 (stereo unspecified)	i
COc1ccc([N+](=O)[O-])cc1NC(=O)CCN1CCCC1	i
CN(C)CCN(C)Cc1cccs1	i
Cc1cc(Br)ccc1OCCCN1CCN(C)CC1	+
c1ccc(CN2CCN(C3C4CC5CC(C4)CC3C5)CC2)cc1 (stereo unspecified)	i
CN1CCC(N(C)Cc2ccc([N+](=O)[O-])cc2)CC1	i
COc1cc(C)c(CN2CCN(Cc3ccc4c(c3)OCO4)CC2)cc1C	+
CCc1ccc(CN2CCC(C(=O)NCc3ccc(OC)cc3)CC2)cc1	i
Cc1cccc(-c2cc(NC(=O)c3ccc([N+](=O)[O-])cc3)n[nH]2)c1	+
CCc1nc2c(cnn2-c2ccccc2)c(=O)n1-c1cccnc1	i
CCN(CC)CC#Cc1ccc(C#CCN(CC)CC)cc1	+
COc1ccc(S(=O)(=O)Nc2cccc(C)c2C)cc1Br	i
O=C(C1CCCO1)N1CCN(Cc2ccc3c(c2)OCO3)CC1 (stereo unspecified)	i
SMILES	Chlamy TAG
COc1ccc(Nc2nc(N)nc(CN(C)C3CCCCC3)n2)cc1	i
O=[N+]([O-])c1ccccc1/C=C/CN1CCCC(O)C1 (stereo unspecified)	i
CCOc1cc(CN2CCN(c3ccc(F)cc3)CC2)ccc1OC	i
Cc1ccc(S(=O)(=O)NC(C)(C)C)cc1[N+](=O)[O-]	i
O=[N+]([O-])c1ccc(CN2CCN(C3CCN(Cc4ccccc4)CC3)CC2)cc1	i
O=C(c1ccc(F)cc1)N1CCN(CC2CC3C=CC2C3)CC1 (stereo unspecified)	i
Cc1sc(NC(=O)COc2ccc([N+](=O)[O-])cc2)c(C(N)=O)c1C	i
CC(C)(Oc1ccc(Cl)cc1)C(=O)N1CCN(c2ccc(F)cc2)CC1	+
Clc1ccc(OCCCCN2CCCC2)c(Br)c1	+
CSc1nnc2c3ccccc3n(C)c2n1	i
OC(CN1CCCC1)C12CC3CC(CC(C3)C1)C2 (stereo unspecified)	i
COc1ccc(OCCCN2CCCC(C)C2)cc1 (stereo unspecified)	+
O=[N+]([O-])c1ccc(C(O)CN2CCc3ccccc32)cc1 (stereo unspecified)	i
Cc1ccc(CN(c2ccc(C(=O)N3CCCCC3)cc2)S(C)(=O)=O)cc1	i
CC(C)NC(=O)c1ccc(C(C)(C)C)cc1	i
CCN1CCC(N2CCN(c3ccccc3)CC2)CC1	i
O=C(C1CCN(CCCc2ccccc2)CC1)N1CCCCC1	i
Cc1ccc(C(=O)Nc2ccc3c(c2)OCO3)cc1[N+](=O)[O-]	i
COc1cc2c(cc1OC)CN(Cc1ccc(F)cc1)CC2	+
NNC(=O)CCNS(=O)(=O)c1ccc([N+](=O)[O-])cc1	i
c1ccc(N2CCN(Cc3ccsc3)CC2)nc1	i
COc1ccc(C(N)=O)cc1NC(C)=O	i
CC(=O)NS(=O)(=O)c1ccc(NC(=O)c2ccc([N+](=O)[O-])cc2)cc1	i
COc1ccc(O)c(CN(C)CCN(C)C)c1	i
COc1ccccc1NC(=O)Nc1nnc(-c2ccc(Br)cc2)s1	i
SMILES	Chlamy TAG
Cc1ccc(OCCCN2CCOCC2)c(C)c1	+
Cc1ccccc1OCC(O)CN1CCN(CC(O)COc2ccccc2C)CC1 (stereo unspecified)	i
CCC(=O)c1ccc(N2CCN(C(C)=O)CC2)c(F)c1	i
c1ccc(CN2CCN(C3CC4CCC3C4)CC2)cc1 (stereo unspecified)	+
CCOC(=O)N1CCN(CC(O)COc2ccc(C(C)(C)C)cc2)CC1 (stereo unspecified)	i
O=C(Nc1ccc([N+](=O)[O-])cn1)C(c1ccccc1)c1ccccc1	i
O=C1C(=O)N(Cc2cccnc2)C(c2ccccc2F)C1=C(O)c1ccccc1 (stereo unspecified)	i
COc1ccc(C2C(C#N)=C(N)Oc3c2c(=O)[nH]c2ccccc32)cc1Br (stereo unspecified)	i
COc1cc(C(=O)Nc2cccc(F)c2)cc(OC)c1OC	i
O=C(Nc1ccc(I)cc1)c1ccc(C(=O)c2ccccc2)o1	i
O=C(Nc1ccc(S(=O)(=O)N2CCCC2)cc1)c1ccc(Cl)cc1Cl	+
COc1ccc(S(=O)(=O)n2c(C)nc3ccccc32)cc1OC	i
COc1ccccc1N1CCN(C2CCN(CC3CC4C=CC3C4)CC2)CC1 (stereo unspecified)	+
CC(=O)N(C1=C(N(C)C)C(=O)c2ccccc2C1=O)c1ccc(Cl)c(Cl)c1	+
CN1CCCN(Cc2ccco2)CC1	i
CCc1ccc(CN2CCC(N3CCN(c4ccccc4OC)CC3)CC2)cc1	i
COc1ccc(C)cc1N(CC(=O)Nc1c(C)cccc1C)S(=O)(=O)c1ccc(C)cc1	i
O=[N+]([O-])c1ccc(CN2CCN(c3ccccc3)CC2)o1	i
CCOc1ccccc1OCCCN1CCCC(C)C1 (stereo unspecified)	i
CCOC(=O)N1CCN(C(=O)C2CCN(CC3CC=CCC3)CC2)CC1 (stereo unspecified)	i
O=C(Nc1ccc(Cl)cn1)c1ccc(-c2cccc(Cl)c2)o1	i
O=C(O)c1ccc(NC(=O)c2ccc([N+](=O)[O-])cc2)cc1	i
